Compound activity deposited in PubChem BioAssay by National Center for Advancing Translational Sciences (NCATS).
RORg inh – ROR gamma (mouse) transcription inhibition | P51450 | Drosophila S2 Gal4-RORgamma UAS-luciferase reporter, 20 h | Potency, µM (doses to about 53.6 µM), actives largely listed as inhibitors | 310,000 compounds, 5.4% hits | AID 2551; also: nearly all actives have a fitted effect of over 60% in size
Target sequence (P51450 whole entry, looked up, the tested form may be a part): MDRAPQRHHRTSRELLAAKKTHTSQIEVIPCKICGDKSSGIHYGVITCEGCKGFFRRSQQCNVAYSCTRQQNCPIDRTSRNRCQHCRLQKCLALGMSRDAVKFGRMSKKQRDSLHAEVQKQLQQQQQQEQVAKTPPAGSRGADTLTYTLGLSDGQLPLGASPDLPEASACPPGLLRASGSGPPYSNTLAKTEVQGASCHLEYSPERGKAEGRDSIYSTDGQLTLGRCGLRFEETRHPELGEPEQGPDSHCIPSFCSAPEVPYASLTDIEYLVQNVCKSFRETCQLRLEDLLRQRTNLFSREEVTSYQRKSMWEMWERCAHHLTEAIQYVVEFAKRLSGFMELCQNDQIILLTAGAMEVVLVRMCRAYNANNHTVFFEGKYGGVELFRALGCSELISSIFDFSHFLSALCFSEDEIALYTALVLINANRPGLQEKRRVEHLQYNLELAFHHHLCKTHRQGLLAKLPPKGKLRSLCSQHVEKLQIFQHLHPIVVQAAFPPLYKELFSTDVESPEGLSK
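Compounds are pin-transferred onto Drosophila Schneider cells expressing a copper-inducible Gal4–ROR gamma transactivation domain fusion. After 1 hr, copper sulfate is added to 700 uM final; luciferase is read 20 hr later.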
Gal4-VP16 FLuc – Gal4-VP16 reporter inhibition counter-screen. AID 2546. Drosophila S2 Gal4-VP16 UAS-luciferase, luminescence, 20 h. 310,000 compounds, 3.5% hits. Potency, µM (doses to about 53.6 µM), usual class: inhibitors;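 also: Gal4-VP16 expression switched on by copper sulfate through the metallothionein promoter; nearly all actives have a fitted effect of over 50% in size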
Integrin act MD – activates integrin-mediated alleviation for muscular dystrophy; AID 624291; 350,000 compounds, 0.064% hits; Potency, µM (highest dose often 38.3 µM), usual class: activators; alpha7betagal myoblasts, beta-gal FDG fluorescence, 48 h; also: nearly all actives have a fitted effect of over 60% in size
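Alpha7betagal+/- myoblasts (passage 13) were plated 16-24 hr, then exposed to compounds (1:260 dilution of DMSO stock) for 48 hours at 37C. After MPER lysis, β-galactosidase reporter activity was read as FDG fluorescence (ex 480/em 540) after 30 minutes.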
Mito fusion yeast – blocks mitochondrial division or promotes mitochondrial fusion. Potency, µM (titrated, usually from 46.1 µM), hits mostly activators. 320,000 compounds, 0.23% hits. S. cerevisiae fusion-defective mutant growth rescue, CellTiterGlo 48 h; also: nearly all actives have a fitted effect of over 45% in size
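Luminescent cell viability in 1536-well qHTS format served as the measure of rescued growth in ts fusion-mutant S. cerevisiae cultured on non-fermentable YPEG for 48 hours at 37C.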
uPA generation – cell surface uPA generation inhibition | cell surface uPA generation assay, qHTS | Potency, µM (top dose mostly 38.3 µM), hits mostly inhibitors | 330,000 compounds, 0.31% hits | AID 540303; active = well fitted inhibition curve with a large enough effect; inconclusive = small, poorly fitted or top-dose-only effect; inactive = no such curve, though single readings can be large or run the other way; tested in mouse RAW 264.7 cells; also: nearly all actives have a fitted effect of over 55% in size
Chronic BCR inh – blocks chronic active B-cell receptor signaling. ABC-DLBCL IkBa-CBG/CBR reporter, luminescence ratio, 4 h. Potency, µM (doses to about 46.1 µM), actives largely listed as inhibitors. 340,000 compounds, 0.05% hits. AID 493014; active = well fitted inhibition curve with a large enough effect in the signal ratio, with a control signal flat, not every such curve was filed as active; inconclusive = small, poorly fitted or top-dose-only effect, or effect the other way, or a change in a side signal; the % refers to the signal ratio
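Doxycycline induced both beetle luciferases in TMD8 lymphoma cells; IKK-driven degradation limits the IkappaBalpha-fused green signal, while red luminescence normalises for cell number and nonspecific effects. Compounds tested up to 46 uM, 4 hrs.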
Numbers stand for hits; 0 = inactive; ? = inconclusive; - = no result given; ! = not active in a repeat; [ ] = remark or other dose. Sampled rows, rich in hits. Any-hit rate of the full collection: about 5.5%. Unless noted, calls follow the shape of the dose curve; as a rule, active = well fitted curve in the direction sought with a large enough effect; inconclusive = small, poorly fitted or top-dose-only effect, or another doubt; inactive = no such curve, though single readings can be large; an effect the other way counts as inactive or inconclusive.

SMILES	RORg inh	Gal4-VP16 FLuc	Integrin act MD	Mito fusion yeast	uPA generation	Chronic BCR inh
Cc1oc(-c2ccc(-c3ccccc3)cc2)nc1CN(CCO)C(C)C	7.9µM	?	0	0	0	?
CCC(C)N(C(=O)COC(=O)c1cc([N+](=O)[O-])ccc1N)C1CCS(=O)(=O)C1 (stereo unspecified)	0	0	0	0	0	?
COCO[C@H]([C@@H](C)C=C(Br)Br)[C@@H](C)COCc1ccc(OC)cc1	0	0	-	-	-	-
CCc1cccc(CC)c1NC(=O)Cn1c(-c2ccccc2Cl)nc2ccccc21	0	0	0	0	0	0
NC(=O)C1CCN(C(=O)c2ccc3c(c2)N(Cc2cccc(Cl)c2)C(=O)c2ccccc2S3=O)CC1 (stereo unspecified)	-	-	-	-	-	0
O=C(COC(=O)CCc1nc2ccccc2n1-c1ccccc1)Nc1ccc(N2CCCCC2)cc1	?	6.31µM	0	0	0	0
Cc1nn(C)c(C)c1CN(Cc1nc(-c2cc(F)ccc2F)oc1C)C1CC1	28µM	0	0	0	0	?
CCOC(=O)N1CCN(C(=O)/C(=C/c2cccs2)NC(=O)c2ccc(OC)c(OC)c2)CC1	0	0	?	0	0	0
Brc1ccc(/C=N/Nc2nc3ccccc3o2)cc1	8.91µM	?	0	0	0	?
CC(=O)Nc1ccc(S(=O)(=O)N(C)CC(=O)N/N=C/c2ccncc2)cc1	0	0	0	22µM	0	0
Oc1ccc(C2=NNC(=NCc3ccc4c(c3)OCO4)SC2)c(O)c1	1.6µM	?	0	0	0	?
C/C(=N\NC(=S)NCC(C)(C)C)c1cc(F)cc(F)c1O	2.82µM	3.98µM	0	0	0	0
CC(C)C(=O)NC(=S)NCC(=O)c1ccccc1	11µM	?	0	0	0	0
COc1ccc(C(=S)NCS(=O)(=O)c2ccc(C)cc2)cc1	16µM	?	0	0	0	?
Cc1ccc(C(=O)Nc2nc3ccccc3c(=O)s2)cc1	14.1µM	?	0	0	?	?
Cc1ccc(OCC(=O)Nc2ccc3c(c2)OCCO3)cc1C	0	0	0	0	0	0
Cc1ccccc1N=Nc1c(C)[nH]n(-c2ccccc2)c1=O	0	0	0	0	0	0
Cc1cc2ccccn2c1C(=S)NC(=O)c1ccccc1	3.2µM	3.5µM	0	0	0	0
O=C(Nc1nc2ccccc2s1)c1ccc(Cl)s1	8.91µM	0	0	0	?	?
CCN(CC)C(=O)C1=C(C)N(Cc2ccc(C(C)(C)C)cc2)C(=O)C(CC(=O)NC2CCCC2)C1 (stereo unspecified)	-	-	0	-	-	-
CSc1ccc(CN(C)Cc2nc3cc(C(F)(F)F)ccc3c(=O)[nH]2)cc1	12.6µM	?	0	0	0	0
O=c1cnc2cnc(Nc3ccccc3)nc2n1C[C@H]1CCCO1	0	?	-	-	-	-
CCOC(=O)c1ccc(-c2c(C(=O)OCC)oc3cc(O)c(CC)cc3c2=O)o1	3.2µM	?	0	0	0	?
NCCNS(=O)(=O)c1cccc2c(Cl)cccc12	0	0	-	0	-	-
N#Cc1ccc(-c2ccc(C3Nc4ccccc4C(=O)N3O)o2)cc1 (stereo unspecified)	-	-	-	0	0	?
SMILES	RORg inh	Gal4-VP16 FLuc	Integrin act MD	Mito fusion yeast	uPA generation	Chronic BCR inh
CCN1CCN(c2ccc(S(=O)(=O)N3CCCCC3)cc2NC(=O)c2cccc(C(F)(F)F)c2)CC1	-	-	0	0	0	?
Cc1ccc2c(c1)c1c(n2CCc2ccc(C)nc2)CCN(C)C1	-	-	-	0	0	0
O=C(CN1C(=O)/C(=C/c2cccc(Cl)c2)SC1=S)NC1C=CS(=O)(=O)C1 (stereo unspecified)	13µM	?	0	0	0	?
Cc1ccccc1C(=O)Nc1nnc(-c2ccc(F)cc2)o1	1.26µM	0.447µM	0	0	?	?
COc1cc(OC)cc(C(=O)NCc2ccc3c(c2)OCO3)c1	0	0	0	0	0	0
CCN1CCN(C(C)C(=O)NC2CCCCC2)CC1 (stereo unspecified)	0	0	0	0	0	0
CCCOc1ccc(C(=O)NNC(=S)NC(=O)c2cc(-c3ccccc3)nc3ccccc23)cc1	7.1µM	0	0	0	0	0
CC[C@H](C)[C@H](NC(=O)[C@H](CO)NC(=O)[C@H](CC(C)C)NC(=O)[C@@H]1CCCN1C(=O)[C@@H]1CCCN1C(=O)[C@H](CC(=O)O)NC(=O)[C@@H](N)CC(=O)O)C(=O)N[C@@H](CC(=O)O)C(=O)N[C@@H](CC(C)C)C(=O)N[C@H](C(=O)N[C@@H](Cc1ccccc1)C(=O)N[C@@H](Cc1cnc[nH]1)C(=O)N[C@@H](CC(C)C)C(=O)N[C@@H](CC(C)C)C(=O)N[C@@H](CCCNC(=N)N)C(=O)N[C@H](C(=O)N[C@@H](CC(C)C)C(=O)N[C@@H](CC(C)C)C(=O)N[C@@H](CCC(=O)O)C(=O)N[C@@H](CC(C)C)C(=O)N[C@@H](C)C(=O)N[C@@H](CCCNC(=N)N)C(=O)N[C@H](C(=O)N[C@@H](CCC(N)=O)C(=O)N[C@@H](CO)C(=O)N[C@@H](CCC(N)=O)C(=O)N[C@@H](CCCNC(=N)N)C(=O)N[C@@H](CCC(=O)O)C(=O)N[C@@H](CCCNC(=N)N)C(=O)N[C@@H](C)C(=O)N[C@@H](CCC(=O)O)C(=O)N[C@@H](CCC(N)=O)C(=O)N[C@@H](CC(N)=O)C(=O)N[C@@H](CCCNC(=N)N)C(=O)N[C@H](C(=O)N[C@H](C(=O)N[C@@H](Cc1ccccc1)C(=O)N[C@@H](CC(=O)O)C(=O)N[C@@H](CO)C(=O)N[C@H](C(N)=O)C(C)C)[C@@H](C)CC)[C@@H](C)CC)[C@@H](C)O)[C@@H](C)O)[C@@H](C)O	0	0	-	-	-	-
Cc1csc(NC(=O)c2cccs2)n1	0	0	0	0	0	?
O=C1C2C3C=CC(C3)C2C(=O)N1c1ccc(N2CCN(c3ccccn3)CC2)c([N+](=O)[O-])c1 (stereo unspecified)	?	4µM	0	0	0	0
CCCC[C@H]1CCCO[C@@](C(=O)NCCN2CCOCC2)(C(F)(F)F)C1	0	0	-	-	-	-
Cc1ccc2nc(-c3ccc(NC(=O)CCS(=O)(=O)c4ccccc4)cc3)sc2c1	1.1µM	7.9µM	0	0	?	?
CCC(C)[C@H](NC(=O)[C@H](Cc1ccccc1)n1c(=O)[nH]c2ccccc2c1=O)C(=O)N1CCC[C@@H]1C(=O)O (stereo partly specified)	0	0	0	0	0	0
COc1ccccc1NC(=O)CSc1n[nH]c(-c2ccccn2)n1	6.31µM	5.01µM	0	0	-	0
CCOc1ccc(/C=C2\SC(=S)N(CC(=O)Nc3ccccn3)C2=O)cc1	0	0	0	0	0	0
CCCc1c(-c2ccc(O)cc2)nn(-c2ccc(O)cc2)c1-c1ccc(O)cc1	0	0	-	16.4µM!	0	?
COCC(C)N=C1NN=C(c2ccc(NC(C)=O)cc2)CS1 (stereo unspecified)	?	0	0	0	0	0
Cc1ccc(S(=O)(=O)Nc2ccc3ncccc3c2[N+](=O)[O-])cc1	-	-	0	-	0	-
COc1ccc(C(=O)N[C@H](C(=O)Nc2nc3ccccc3[nH]2)C(C)C)cc1	0	0	0	0	0	?
COC(C/C=C\[C@H](O)COCc1ccccc1)OC	-	-	0	-	0	-
COc1ccc(C2CC(c3ccccc3)=NN2c2ccc(N)cc2)cc1 (stereo unspecified)	0	0	0	?	0	?
CC(=O)Oc1cc(O)c2c(c1)OC(c1ccc(OC(C)=O)c(OC(C)=O)c1)C(OC(C)=O)C2=O (stereo unspecified)	0	0	0	0	0	0
C=CS(=O)(=O)c1ccc(Oc2ccc(S(=O)(=O)C=C)cc2)cc1	3.2µM	2.2µM	0	0	0	?
O=C(Oc1cccc(OC(=O)c2ccco2)c1)c1ccco1	0	0	0	0	0	0
COc1ccc(C(Nc2cc(C)ccn2)c2ccc3ccc(C)nc3c2O)cc1 (stereo unspecified)	2.51µM	3.55µM	0	0	0	?
COc1cccc(/C=N/NC(=O)c2ccc(-c3ccccc3)cc2)c1O	0.71µM	3.2µM	0	0	0	?
COc1cc2c(cc1OC)C(C(C(=O)N(CCc1ccc(OC)c(OC)c1OC)CCc1ccc(OC)c(OC)c1OC)c1ccccc1)=NCC2 (stereo unspecified)	0	0	-	-	-	-
O=C(CCC(=O)Nc1cccc(Cl)c1)N/N=C/c1cc([N+](=O)[O-])ccc1O	11.2µM	?	0	0	0	0
Cc1c(C(=S)Nc2ccccc2)cnn1-c1ccccc1	?	0	0	0	0	?
COc1ccc(-c2csc3nc(C)nc(N4CCN(C(C)=O)CC4)c23)cc1OC	0	0	0	0	0	0
